# Data taken from the supplement of paper PMC9402605.
# ± gives the standard deviation of the averaged measurements.
# Tested on: Caenorhabditis elegans N2
# Assay: egg-laying rate relative to DMSO control (serotonin + nicotine background) (fraction of control); higher = more egg-laying
# Conditions: background: 12.3 mM serotonin + 7.7 mM nicotine; 60 µM; 1 h
# Method: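 About 20 young-adult wild-type C. elegans (N2) per well in 96-well plates were exposed to 60 uM compound for 1 h at room temperature, either in M9 buffer (to find stimulators) or in 12.3 mM serotonin + 7.7 mM nicotine (NS, to find inhibitors). Eggs per worm per hour were counted by automated imaging and normalised to the mean of proximal DMSO control wells. Values average the primary screen and two retests of the worm-active (wactive) Egl modulators.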
row,Structure (SMILES),egg-laying rate
1,c1ccc(CSc2nnc(-c3ccccc3)o2)cc1 [wact-38],0.966 ± 0.24
2,O=C(Nc1cccc(Cl)c1)N1CCN(c2ccc([N+](=O)[O-])cc2)CC1 [wact-31],1.03 ± 0.29
3,O=[N+]([O-])c1ccc(N2CCN(CC3CC=CCC3)CC2)cc1 (stereo not given) [wact-47],1.13 ± 0.076
4,Fc1ccc(-c2cn3ccsc3n2)cc1 [wact-433],0.471 ± 0.016
5,O=[N+]([O-])c1ccc(-n2ccc3ccccc32)cc1 [wact-213],0.444 ± 0.061
6,COc1ccc(C=Cc2ccccn2)cc1 [wact-622],0.373 ± 0.18
7,O=C(Nc1ccc(I)cc1)c1ccco1 [wact-27],0.759 ± 0.099
8,O=[N+]([O-])c1ccc(N2CCN(CC3CCCCC3)CC2)cc1 [wact-45],0.994 ± 0.16
9,O=C1CC(N2CCN(c3ccc([N+](=O)[O-])cc3)CC2)C(=O)N1c1ccccc1F (stereo not given) [wact-56],1.06 ± 0.17
10,CCSc1nnc(-c2ccc(Cl)cc2Cl)o1 [wact-4],0.795 ± 0.052
11,CCOc1ccc(C(=O)c2cccs2)cc1 [wact-471],1.02 ± 0.22
12,CCCCOC(=O)Nc1ccc([N+](=O)[O-])cc1 [wact-419],0.733 ± 0.18
13,c1csc(-c2cnc3ccccc3n2)c1 [wact-21],0.816 ± 0.081
14,Ic1cccc(-c2nnc(-c3ccccc3)o2)c1 [wact-51],0.995 ± 0.094
15,Cc1ccccc1C(=O)NCCSC1CCCCC1 [wact-494],0.524 ± 0.2
16,O=[N+]([O-])c1ccc(N2CCN(CC3CC4C=CC3C4)CC2)cc1 (stereo not given) [wact-46],1.34 ± 0.22
17,Brc1cccc(-c2cn3ccccc3n2)c1 [wact-435],0.712 ± 0.25
18,Cc1ccn2cc(-c3ccc(F)cc3)nc2c1 [wact-436],0.478 ± 0.25
19,O=[N+]([O-])c1ccc(N2CCc3ccccc3C2)nc1 [wact-421],0.435 ± 0.099
20,Cc1ccc(-c2cnc(-c3ccncc3)o2)cc1 [wact-23],0.55 ± 0.19
21,CCC1CCC(N2CCN(c3ccc([N+](=O)[O-])cc3)CC2)CC1 (stereo not given) [wact-6],0.999 ± 0.56
22,CCc1ccc(-c2cn3ccsc3n2)cc1 [wact-434],0.474 ± 0.18
23,Cc1ccccc1C(=O)NCCc1ccccc1 [wact-406],0.394 ± 0.22
24,O=[N+]([O-])c1ccc(CSc2ccc(Cl)cc2)cc1 [wact-3],0.473 ± 0.36
25,Clc1ccc(-c2cn3ccsc3n2)cc1 [wact-1],0.584 ± 0.24
